In PubChem BioAssay AID1159580 (chemical genetic matrix, 2015):
Values joined by “and” are separate entries in the source; they are usually repeats but may differ in a detail not shown here. Equal values may be shown once. In all, about 5,500 compounds went through this assay and about 2,000 (36%) were called active. Inconclusive results (about 18%) are left out. Rule as the data show it: active = normalized growth mostly below about 0.91 (no sharp cut-off); inconclusive = no clear call, values can overlap the other calls; inactive = mostly above about 0.92. The list shows a part of the results.

Test: chemical genetic growth profiling, strain panel (AID 1159580);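 also: tested at 20 µM; growth read once vehicle control cultures reached saturation at 30 °C; 1 = growth at the plate median or of vehicle wells; lower values mean less growth of the strain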
Conditions: S. cerevisiae deletion strains, growth OD

Measured: normalized growth

c1ccc2c(c1)CCCC2C1=NCCN1 (centres undefined)
inactive: locus YAL013W, strain DEP1, hits give low values 1.01 and 1 | locus YAL021C, strain ccr4, hits give low values 1.02 | locus YAL026C, strain drs2, hits give low values 1.02 | locus YAL030W, strain snc1, hits give low values 1.02 | locus YAL040C, strain CLN3, hits give low values 1.05 | locus YBL061C, strain skt5, hits give low values 1.02 | locus YBR009C, strain hhf1, hits give low values 1.03 | locus YBR021W, strain FUR4, hits give low values 1.05 | locus YBR023C, strain chs3, hits give low values 1.02 | locus YBR171W, strain sec66, hits give low values 1.03 | locus YBR229C, strain ROT2, hits give low values 1.01 | locus YBR231C, strain swc5, hits give low values 1.02 | locus YBR279W, strain paf1, hits give low values 1.01 | locus YCL011C, strain gbp2, hits give low values 1.02 | locus YCL016C, strain dcc1, hits give low values 1.02 | locus YCL029C, strain bik1, hits give low values 0.995 | locus YCL061C, strain MRC1 (second series), hits give low values 1.01 | locus YCL069W, strain vba3, hits give low values 1.02 | locus YCR088W, strain abp1, hits give low values 1.02 | locus YDL005C, strain med2, hits give low values 1.02 | locus YDL035C, strain GPR1, hits give low values 1.02 | locus YDL040C, strain nat1, hits give low values 1.02 | locus YDL074C, strain BRE1, hits give low values 1.01 | locus YDL101C, strain DUN1, hits give low values 1.01 | locus YDL134C, strain PPH21, hits give low values 1.01 | locus YDL185W, strain tfp1, hits give low values 0.993 | locus YDL192W, strain arf1, hits give low values 1 | locus YDR001C, strain nth1, hits give low values 1.01 | locus YDR069C, strain doa4, hits give low values 1 | locus YDR101C, strain arx1, hits give low values 0.995 | locus YDR137W, strain rgp1, hits give low values 1.03 | locus YDR150W, strain NUM1, hits give low values 1.01 | locus YDR159W, strain sac3, hits give low values 1.02 | locus YDR162C, strain NBP2, hits give low values 1.02 | locus YDR195W, strain ref2 1.01 | locus YDR297W, strain sur2, hits give low values 1.03 | locus YDR318W, strain mcm21, hits give low values 1.01 | locus YDR334W, strain swr1, hits give low values 1.02 | locus YDR335W, strain msn5, hits give low values 1.03 | locus YDR363W, strain ESC2, hits give low values 1.02 | locus YDR388W, hits give low values 1.01 | locus YDR392W, strain spt3, hits give low values 1.03 | locus YDR502C, strain sam2, hits give low values 0.991 | locus YEL003W, strain gim4, hits give low values 1.02 | locus YEL037C, strain rad23, hits give low values 1.03 | locus YEL061C, strain CIN8 (second series), hits give low values 1.02 | locus YEL061C, strain CIN8, hits give low values 1.01 | locus YER002W, strain NOP16, hits give low values 0.992 | locus YER015W, strain faa2, hits give low values 1.02 | locus YER016W, strain bim1, hits give low values 1.03 | locus YER110C, hits give low values 1.01 | locus YER111C, strain swi4, hits give low values 1.03 | locus YER155C, strain BEM2 (second series), hits give low values 1.04 | locus YER155C, strain BEM2, hits give low values 1.01 | locus YER167W, strain BCK2, hits give low values 1.01 | locus YFR010W, strain ubp6, hits give low values 1.01 | locus YGL078C, strain dbp3, hits give low values 0.989 | locus YGL086W, strain mad1, hits give low values 0.998 | locus YGL167C, strain pmr1, hits give low values 1.04 | locus YGL173C, strain kem1, hits give low values 1.02 | locus YGL227W, strain vid30, hits give low values 1.03 | locus YGL240W, strain doc1, hits give low values 1.03 | locus YGL248W, strain PDE1, hits give low values 1.01 | locus YGL253W, strain hxk2, hits give low values 1.03 | locus YGR135W, strain pre9, hits give low values 0.987 | locus YGR229C, strain SMI1, hits give low values 1.02 and 1.03 | locus YGR252W, strain gcn5, hits give low values 0.971 | locus YHR013C, strain ard1, hits give low values 1.05 | locus YHR027C, strain rpn1, hits give low values 1.01 | locus YHR030C, strain SLT2, hits give low values 1.01 and 0.988 | locus YHR079C, strain IRE1 (second series), hits give low values 1.01 | locus YHR079C, strain IRE1, hits give low values 0.976 | locus YHR094C, strain hxt1, hits give low values 1 | locus YHR129C, strain ARP1, hits give low values 1.01 | locus YHR142W, strain chs7, hits give low values 1.02 | locus YHR200W, strain rpn10, hits give low values 0.997 | locus YIL066C, strain RNR3, hits give low values 1.01 | locus YIL073C, strain SPO22, hits give low values 1.02 | locus YIL125W, strain kgd1, hits give low values 0.958 | locus YIR030C, strain dcg1, hits give low values 0.999 | locus YJL092W, strain hpr5, hits give low values 1.02 | locus YJL095W, strain BCK1 (second series), hits give low values 1.02 | locus YJL095W, strain BCK1, hits give low values 1 and 0.971 | locus YJL115W, strain asf1, hits give low values 1.01 | locus YJL129C, strain trk1, hits give low values 1.02 | locus YJL134W, strain LCB3, hits give low values 1.01 | locus YJL154C, strain vps35, hits give low values 1.02 | locus YJL164C, strain tpk1, hits give low values 1.02 | locus YJL166W, strain qcr8, hits give low values 1.02 | locus YJL168C, strain set2, hits give low values 1 | locus YJL187C, strain SWE1 (second series), hits give low values 1.02 | locus YJR043C, strain POL32, hits give low values 1.01 | locus YJR066W, strain TOR1, hits give low values 0.945 | locus YJR075W, strain HOC1, hits give low values 1.01 and 0.998
